We go through eight compounds from PubChem BioAssay (Tox21).

Results filed as inconclusive are left out. Unmarked numbers belong to inactive results. The source made the active and inactive calls. Unless noted, calls come from the whole dose curve; as a rule, active = well fitted curve in the direction sought with a large enough effect in the repeat runs; inconclusive = weak or mixed curves; inactive = no such curve, though single readings can be large; an effect the other way counts as inactive or inconclusive.

The nature of test [1]: qHTS assay to identify small molecule agonists of the peroxisome proliferator-activated receptor delta (PPARd) signaling pathway - cell viability counter screen (AID 743211). Note: nearly all actives have a fitted effect of over 55% in size. Put shortly:
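HEK293H PPARd-bla, 3000 cells/well; 5 h preincubation 37C/5% CO2; cpd in DMSO, 17 h 37C; B/G FRET substrate 2 h RT; CellTiter-Glo 30 min RT, luminescence.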
In general terms: Quantitative high-throughput screening tests each substance at several concentrations.

Test [2] has as its target Peroxisome proliferator-activated receptor delta (Homo sapiens) (UniProt Q03181). The test can be described thus: qHTS assay to identify small molecule antagonists of the peroxisome proliferator-activated receptor delta (PPARd) signaling pathway (AID 743215; active = well fitted inhibition curve with a large enough effect in the signal ratio in the repeat runs, not every such curve was filed as active; the % refers to the signal ratio;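 note: cells stimulated with agonist L165041 at 300 nM final during compound exposure; series mostly up to about 62 µM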). Put shortly:
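PPARd-bla HEK293H cells (UAS-bla reporter) preincubated 5 h, then given compound plus 300 nM final L165041 agonist for 17 h at 37 C. Beta-lactamase activity read by LiveBLAzer B/G FRET substrate fluorescence after 2 h at room temperature.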

Test [3] is described as follows: qHTS assay to identify small molecule agonists of the farnesoid-X-receptor (FXR) signaling pathway - cell viability counter screen (AID 743218). Note: nearly all actives have a fitted effect of over 45% in size. Note: potency is the fitted concentration of half-maximal effect. In outline: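 FXR-UAS-bla HEK 293T cells exposed to compounds for 16 h at 37C. Cytotoxicity read in the same wells by CellTiter-Glo luminescence after 30 min at room temperature, following the beta-lactamase FRET read.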

A short description of test [4]: qHTS assay to identify small molecule antagonists of the farnesoid-X-receptor (FXR) signaling pathway - cell viability counter screen (AID 743221; active = well fitted cell-killing curve with a large enough effect in the repeat runs, not every such curve was filed as active; note: nearly all actives have a fitted effect of over 50% in size). Put shortly:
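Luminescence from CellTiter-Glo measures cytotoxicity in GeneBLAzer FXR-UAS-bla HEK 293T cells. Cells were exposed to compounds with 50 uM chenodeoxycholic acid (final) for 16 h at 37 C, in wells also used for the reporter readout.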

The target of test [5] is Vitamin D3 receptor (Homo sapiens) (UniProt P11473). Nature of the test: qHTS assay to identify small molecule agonists of the vitamin D receptor (VDR) signaling pathway (AID 743222; calls by dose curve). Put shortly:
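VDR-bla cells plated 4 h at 37 C, then exposed to compounds for 16 h at 37 C. Beta-lactamase reporter activity measured by fluorescence after 2 h room-temperature loading with LiveBLAzer B/G FRET substrate.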

Test [6] has the same target. Nature of the test: qHTS assay to identify small molecule antagonists of the vitamin D receptor (VDR) signaling pathway (AID 743223; active = well fitted inhibition curve with a large enough effect in the signal ratio in the repeat runs, not every such curve was filed as active; the % refers to the signal ratio). Put shortly:
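Antagonist mode uses 1alpha,25-dihydroxyvitamin D3 at 3 nM final as stimulus. VDR-bla cells receive compounds in DMSO, incubate 16 h at 37C, then a beta-lactamase FRET substrate for 2 h at room temperature before fluorescence measurement.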

A short description of test [7]: qHTS assay to identify small molecule agonists of the vitamin D receptor (VDR) signaling pathway - cell viability counter screen (AID 743224). Note: series mostly up to about 63 µM; nearly all actives have a fitted effect of over 50% in size. Put shortly:
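VDR-bla cells, 4 h after plating, exposed to compounds for 16 h at 37C; viability then read in the same wells as CellTiter-Glo luminescence after 30 min at room temperature, following the bla FRET read.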

A short description of test [8]: qHTS assay to identify small molecule antagonists of the vitamin D receptor (VDR) signaling pathway - cell viability counter screen (AID 743225). Note: nearly all actives have a fitted effect of over 50% in size. In outline: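 Read-out: CellTiter-Glo luminescence measured 30 min after reagent addition at room temperature. Cells were VDR-bla HEK 293T exposed 16 h at 37C, 5% CO2, to compound with 3 nM final calcitriol agonist.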
A short description of test [9]: qHTS assay to identify small molecule agonists of the NFkB signaling pathway (AID 1159509; active = well fitted curve in the direction sought with a large enough effect in the signal ratio in the repeat runs, not every such curve was filed as active; the % refers to the signal ratio; note: series mostly up to about 61 µM). In outline:
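NFkB-bla ME-180 cells with a beta-lactamase reporter under an NF-kB response element were plated overnight, treated with compounds in DMSO for 5 hr at 37 C, then loaded with FRET substrate for 1.5 hr at room temperature.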

Test [10] can be described thus: qHTS assay to identify small molecule agonists of the NFkB signaling pathway - cell viability counter screen (AID 1159515; calls by dose curve; note: series mostly up to about 61 µM; nearly all actives have a fitted effect of over 55% in size). In outline:
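NFkB-bla ME-180 cells, 2,000/well, plated overnight at 37 C; compound added for 5 hr at 37 C. Viability read in the same wells as the bla reporter, by CellTiter-Glo luminescence after 30 min at room temperature.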

Test [11] in a line: qHTS assay to identify small molecule agonists of the endoplasmic reticulum stress response signaling pathway (AID 1159516; active = well fitted activation curve with a large enough effect in the signal ratio in the repeat runs, not every such curve was filed as active; the % refers to the signal ratio). Put shortly: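 CellSensor ESRE-bla HeLa cells, 1,500 per well, plated overnight, then exposed to compounds for 5 hr at 37 C. Beta-lactamase reporter read with LiveBLAzer B/G FRET substrate after 2 hr at room temperature, 405 nm excitation, 460 and 530 nm emission.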

Test [12] in a line: qHTS assay to identify small molecule agonists of the endoplasmic reticulum stress response signaling pathway - cell viability counter screen (AID 1159517; calls by dose curve;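 note: HeLa cells carrying an ER stress response element beta-lactamase reporter; series mostly up to about 61 µM; nearly all actives have a fitted effect of over 50% in size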). In outline:
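Cells, HeLa ESRE-bla; density, 1,500/well; dosing, 5 hr at 37 C, 5% CO2; readout, CellTiter-Glo luminescence after 30 min RT.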

Test [13] is described as follows: qHTS assay to identify small molecule antagonists of the retinoid-related orphan receptor gamma (ROR-gamma) signaling pathway - cell viability counter screen (AID 1159520). Note: nearly all actives have a fitted effect of over 50% in size. Put shortly:
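Cytotoxicity was read from cellular ATP (CellTiter-Glo luminescence) after 16 hr at 37 C with 1 uM doxycycline induction. The inducer was added 2 hr after compound transfer to Tet-on ROR gamma CHO cells.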

A short description of test [14]: qHTS assay to identify small molecule agonists of the AP-1 signaling pathway - cell viability counter screen (AID 1159525; calls by dose curve; note: nearly all actives have a fitted effect of over 55% in size). In outline:
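Luminescent ATP readout (Cell Titer Glo, 30 min RT), normalised to DMSO and tetra n-octyl ammonium bromide controls. Cells were ME-180 AP-1-bla in 0.5% dialyzed FBS Opti-MEM, with a 5 h, 37 °C compound exposure.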

Test [15] is described as follows: qHTS assay to identify small molecule agonists of the AP-1 signaling pathway (AID 1159526; calls by dose curve).
For test [16], the target named is Peroxisome proliferator-activated receptor delta (Homo sapiens) (UniProt Q03181). The test can be described thus: qHTS assay to identify small molecule agonists of the peroxisome proliferator-activated receptor delta (PPARd) signaling pathway (AID 743212; calls by dose curve). Put shortly:
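HEK293H UAS-bla reporter cells, human PPARd system; compounds delivered in DMSO after 5 h plating, then at 37 C. Beta-lactamase FRET read, 2 h RT substrate step.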

The nature of test [17]: qHTS assay to identify small molecule antagonists of the peroxisome proliferator-activated receptor delta (PPARd) signaling pathway - cell viability counter screen (AID 743213). Note: nearly all actives have a fitted effect of over 50% in size. Put shortly:
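CellTiter-Glo was added to PPARd-bla HEK293H wells following 17 h compound treatment in the presence of 300 nM L165041. Luminescence was recorded after 30 min at room temperature.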

Test [18] addresses Nuclear receptor ROR-gamma (Homo sapiens) (UniProt P51449). The test can be described thus: qHTS assay to identify small molecule antagonists of the retinoid-related orphan receptor gamma (ROR-gamma) signaling pathway (AID 1159521). Put shortly:
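CHO Tet-on RORγ, RORE-luc reporter. Cpd 2 h pre-incubation, then dox hyclate 1 uM final, 16 h, 37 C/5% CO2. ONE-Glo luminescence; decrease = antagonist.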

The target of test [19] is Bile acid receptor (Homo sapiens) (UniProt Q96RI1). The test can be described thus: qHTS assay to identify small molecule antagonists of the farnesoid-X-receptor (FXR) signaling pathway (AID 743217; active = well fitted inhibition curve with a large enough effect in the signal ratio in the repeat runs, not every such curve was filed as active; the % refers to the signal ratio). In outline: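 FXR-UAS-bla HEK 293T cells (beta-lactamase reporter) given compound plus chenodeoxycholic acid (50 uM final), 16 h at 37C. LiveBLAzer B/G FRET substrate added for 2 h at room temperature; fluorescence read.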

The target is the same in test [20]. The test can be described thus: qHTS assay to identify small molecule agonists of the farnesoid-X-receptor (FXR) signaling pathway (AID 743220; active = well fitted activation curve with a large enough effect in the signal ratio in the repeat runs, not every such curve was filed as active; the % refers to the signal ratio). In outline:
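Beta-lactamase reporter under UAS control in GeneBLAzer FXR HEK 293T cells (5000/well) measured with LiveBLAzer FRET substrate after 2 h at room temperature. Compound exposure lasted 16 h at 37C.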

Chain of Vitamin D3 receptor (Homo sapiens) (P11473 whole entry, looked up): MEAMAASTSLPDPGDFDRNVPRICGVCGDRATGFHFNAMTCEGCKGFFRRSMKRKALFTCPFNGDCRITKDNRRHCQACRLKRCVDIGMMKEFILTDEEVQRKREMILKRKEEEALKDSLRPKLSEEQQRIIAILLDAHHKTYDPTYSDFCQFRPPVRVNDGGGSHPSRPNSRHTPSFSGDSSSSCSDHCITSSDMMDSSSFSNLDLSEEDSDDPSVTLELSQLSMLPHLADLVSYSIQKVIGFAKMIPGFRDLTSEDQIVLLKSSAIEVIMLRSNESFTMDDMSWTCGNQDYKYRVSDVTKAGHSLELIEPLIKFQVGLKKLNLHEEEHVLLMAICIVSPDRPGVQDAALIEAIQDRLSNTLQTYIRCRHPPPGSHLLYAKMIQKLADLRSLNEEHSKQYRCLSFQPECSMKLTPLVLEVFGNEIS
Chain of Peroxisome proliferator-activated receptor delta (Homo sapiens) (Q03181 whole entry, looked up): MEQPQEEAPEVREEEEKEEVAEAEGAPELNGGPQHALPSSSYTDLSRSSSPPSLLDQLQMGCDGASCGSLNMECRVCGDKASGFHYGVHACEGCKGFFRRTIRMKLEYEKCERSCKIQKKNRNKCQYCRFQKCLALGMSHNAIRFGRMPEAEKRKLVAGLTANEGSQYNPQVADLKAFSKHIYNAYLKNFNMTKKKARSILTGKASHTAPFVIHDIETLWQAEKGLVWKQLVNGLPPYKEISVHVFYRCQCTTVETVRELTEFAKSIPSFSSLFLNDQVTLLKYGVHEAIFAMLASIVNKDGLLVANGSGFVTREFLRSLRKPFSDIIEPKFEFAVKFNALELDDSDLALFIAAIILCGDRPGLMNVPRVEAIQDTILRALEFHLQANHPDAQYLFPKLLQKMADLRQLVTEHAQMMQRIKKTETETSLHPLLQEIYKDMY
Chain of Bile acid receptor (Homo sapiens) (Q96RI1 whole entry, looked up): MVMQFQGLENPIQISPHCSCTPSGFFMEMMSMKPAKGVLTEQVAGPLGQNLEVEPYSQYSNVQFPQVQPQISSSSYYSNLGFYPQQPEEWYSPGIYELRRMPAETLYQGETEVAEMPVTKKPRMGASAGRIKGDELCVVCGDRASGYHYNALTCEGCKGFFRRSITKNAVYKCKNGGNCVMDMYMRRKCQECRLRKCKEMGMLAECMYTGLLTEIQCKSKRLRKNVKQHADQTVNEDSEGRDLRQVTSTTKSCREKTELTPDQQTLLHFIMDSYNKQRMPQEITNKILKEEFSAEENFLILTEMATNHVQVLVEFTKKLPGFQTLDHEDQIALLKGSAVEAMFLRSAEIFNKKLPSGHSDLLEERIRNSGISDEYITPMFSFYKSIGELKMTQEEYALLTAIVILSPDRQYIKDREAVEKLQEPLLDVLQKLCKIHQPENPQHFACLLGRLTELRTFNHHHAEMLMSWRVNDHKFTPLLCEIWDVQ

Take `C=CCOc1cc(Cl)ccc1C(=O)NCCN(CC)CC`: the outcome in test [1], in test [2], in test [4], in test [5], in [6] and in test [7] was inactive. Further, the result in test [8], in [9], in test [10], in test [11], in test [12] and in [13] was inactive. Moreover, the call in test [14] and in test [15] was inactive. Moreover, in [3], the Potency result was “inactive”.

For the compound `COc1cc(C=O)ccc1OC(=O)C(C)C`, the compound was called inactive in test [1], in test [16], in test [17], in [2], in test [7] and in [8]. The compound was classed as inactive in [9], in [10], in test [11], in [12], in [18] and in test [14]. Also, the result in [15] was inactive. Further, the Potency entry in test [3] was “inactive”.

For the compound `CC(=O)/C=C/c1ccco1`, the compound was classed as inactive in test [1], in [16], in [17], in test [19], in test [20] and in [4]. The compound was classed as inactive in [5], in [6], in [7], in test [8], in test [9] and in [10]. The compound was classed as inactive in [11], in test [12], in [18], in [14] and in test [15]. Further, in [3], the Potency entry is “inactive”.

As to `CCOC(=O)CC#N`, the outcome in test [1], in test [16], in test [17], in [2], in test [19] and in test [20] was inactive. For the same compound, the call in [4], in [7], in test [8], in [9], in test [10] and in test [11] was inactive. Besides, the result in [12], in test [18], in [14] and in [15] was inactive. In addition, the Potency entry in test [3] is “inactive”.

Turning to `CCN(CC)C(=O)C1CN2CCc3cc(OC)c(OC)cc3C2CC1OC(C)=O` (centres undefined), the result in [1], in [16], in test [17], in test [2], in [19] and in test [20] was inactive. The compound was classed as inactive in test [7], in [8], in test [9], in test [10], in test [11] and in test [12]. For the same compound, the call in test [13] and in [15] was inactive. Besides, the Potency in test [3] is 0.237 µM (active).

Consider `CN(C1CCCCC1)S(=O)(=O)c1ccccc1N`, for which the result in [1], in test [16], in [17], in [2], in [19] and in test [20] was inactive. Also, the outcome in test [4], in test [5], in [6], in test [7], in [8] and in [9] was inactive. The result in test [10], in [11], in test [12], in test [18], in [14] and in test [15] was inactive. Moreover, the Potency result in test [3] is “inactive”.

`Cc1cc(O)c2c(c1)C(=O)c1cccc(O)c1C2=O`: the outcome in test [1], in test [16], in [17], in test [2], in test [19] and in [20] was inactive. The compound was classed as inactive in test [4], in [6], in test [7], in test [8], in test [9] and in test [10]. For the same compound, the outcome in test [11], in [12], in test [18], in test [14] and in [15] was inactive. Moreover, in test [3], the Potency result was “inactive”.

`CC(C)(CO)[C@@H](O)C(=O)NCCCO`: the compound was classed as inactive in test [1], in test [16], in test [17], in test [2], in test [19] and in test [20]. Moreover, the compound was called inactive in test [4], in test [5], in [6], in test [7], in test [8] and in test [9]. Further, the compound was called inactive in [10], in [11], in test [12], in test [13] and in test [15]. The Potency result in [3] was “inactive”.
